From PubChem BioAssay (Tox21)
Results filed as inconclusive are left out. Where a call stands in place of a potency, no number is given. Active and inactive are the calls of the source. Calls come from the whole dose curve.

target: 5-hydroxytryptamine receptor 2A (Homo sapiens) (UniProt P28223); assay: 5-hydroxytryptamine receptor 2A (HTR2A) small molecule antagonists, cell-based qHTS assay (AID 1963586); details: HTR2A-CHO cells, DOI-induced calcium flux, fluorescence; series mostly up to 61.5 µM; note: nearly all actives have a fitted effect of over 45% in size
Sequence (P28223 whole entry, looked up): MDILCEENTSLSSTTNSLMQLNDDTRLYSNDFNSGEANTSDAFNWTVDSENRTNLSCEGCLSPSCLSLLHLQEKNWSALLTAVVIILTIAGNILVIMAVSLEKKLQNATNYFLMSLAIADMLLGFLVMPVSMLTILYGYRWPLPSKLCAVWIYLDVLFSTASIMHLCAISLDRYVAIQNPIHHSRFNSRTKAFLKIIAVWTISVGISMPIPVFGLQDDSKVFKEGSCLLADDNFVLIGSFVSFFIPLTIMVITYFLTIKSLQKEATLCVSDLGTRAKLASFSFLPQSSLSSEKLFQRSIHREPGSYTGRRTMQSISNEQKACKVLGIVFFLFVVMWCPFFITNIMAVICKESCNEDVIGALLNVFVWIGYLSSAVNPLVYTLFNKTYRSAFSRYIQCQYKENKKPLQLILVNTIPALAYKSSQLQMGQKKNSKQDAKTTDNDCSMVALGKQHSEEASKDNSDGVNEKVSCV
Excerpt: National Center for Advancing Translational Sciences [NCATS]
Division of Preclinical Innovation [DPI]
U.S. Environmental Protection Agency [EPA]
National Institutes of Environmental Health Sciences [NIEHS]
National Toxicology Program [NTP]
U.S. Food and Drug Administration [FDA]
The HTR2A receptor is a subtype of the 5-HT2 receptor that belongs to the serotonin receptor family and is a G protein-coupled receptor (GPCR). The HTR2A-CHO cell line stably expressing human 5-hydroxytryptamine receptor 2A (HTR2A) can be used for screening antagonists of interactions between 5-HT2 and its ligands. The HTR2A-CHO calcium flux assay is a homogeneous fluorescence-based assay for detecting the intracellular calcium level using FDSS kinetic plate reader system.
Tox21 Assay Protocol Summary:
HTR2A-CHO cells were dispensed at 2000 cells/3uL/well in 1536-well black-clear bottom plates using a Multidrop Dispenser. After the assay plates were incubated at a 37 C/5% CO2 incubator for 18 h, 3 uL of Dye Loading Buffer was transferred to the assay plate by a Flying Reagent Dispenser. The assay plates were incubated at 37 C for 1h. For antagonist mode, 23 nL of compounds dissolved in DMSO, positive controls or DMSO only was transferred to the assay plate by a pin tool. After 5 min incubation at room temperature, 1.5 uL of 4-Iodo-2,5-dimethoxy-alpha-methylbenzeneethanamine hydrochloride (DOI) at 4nM was added to each well. The fluorescence intensity in the plates was measured using FDSS 7000EX kinetic plate reader for 3 min at 1 sec intervals.
Potency is the fitted concentration of half-maximal effect.

Row | SMILES | Potency
1 | CCOC(=O)CS | inactive
2 | C=C[Si](C)(C)O[Si](C)(C)C=C | inactive
3 | O=C(O)CCCC[P+](c1ccccc1)(c1ccccc1)c1ccccc1 | inactive
4 | O=C(O)c1c(Cl)cccc1Cl | inactive
5 | Nc1c2c(nc3ccccc13)CCCC2O (stereo not given) | inactive
6 | Cn1nnc2c(C(N)=O)ncn2c1=O | inactive
7 | ClC1=C(Cl)C1(Cl)Cl | inactive
8 | CCC(C=O)CC | inactive
9 | CCC1(CO)COCOC1 | inactive
10 | O=C(O)Cc1c(Cl)ccc(Cl)c1Cl | inactive
11 | CC(=O)NC(=O)c1ccccc1O | inactive
12 | CCC1CCC(CCC(=O)O)C1 (stereo not given) | inactive
13 | C[C@H]1C[C@H]2[C@@H]3CCC4=CC(=O)C=C[C@]4(C)[C@H]3C(=O)C[C@]2(C)[C@@]1(O)C(=O)CO | inactive
14 | CCCCCCCC(=O)OCC | inactive
15 | Cc1nc2n(c(=O)c1CCN1CCC(C(=O)c3ccc(F)cc3)CC1)CCS2 | 4.1 nM (active)
16 | C1CCN(CN2CCCCC2)CC1 | inactive
17 | C=CC(=O)OCC(Br)CBr (stereo not given) | inactive
18 | COC(=O)C1=C(C)NC(C)=C(C(=O)OCCN2CCN(C(c3ccccc3)c3ccccc3)CC2)C1c1cccc([N+](=O)[O-])c1 (stereo not given) | 8180 nM (active)
19 | COc1cccc(O)c1 | inactive
20 | Cn1cnc2ncnc(N)c21 | inactive

Row | SMILES | Potency
21 | CC(N)CCCC(C)(C)O (stereo not given) | inactive
22 | Clc1ccc2n[nH]nc2c1 | inactive
23 | O=C1CCCc2c(O)cccc21 | inactive
24 | O=c1[nH]c(=O)n([C@H]2O[C@H](CO)[C@@H](O)[C@@H]2O)cc1/C=C\Br | inactive
25 | ONc1ccccc1 | inactive
26 | NNc1nc(-c2ccc([N+](=O)[O-])cc2)cs1 | inactive
27 | CCc1cccc(C)c1N(C(=O)C(=O)O)C(C)COC (stereo not given) | inactive
28 | CCCOC(=O)c1ccc(N)cc1 | inactive
29 | Nc1ccc2cc(S(=O)(=O)O)cc(O)c2c1 | inactive
30 | COc1ccc(OC)c(NC(=O)CC(C)=O)c1 | inactive
31 | CCOC(=O)COc1cc(-n2ncc(C(F)(F)F)c(C)c2=O)c(F)cc1Cl | inactive
32 | NC1CCN(c2cccc(Cl)n2)CC1 | 410 nM (active)
33 | C=C(C)C(=O)OCCCCCCCCCCOC(=O)C(=C)C | inactive
34 | O=C(/C=C/c1ccc(O)c(O)c1)O[C@@H]1C[C@](O)(C(=O)O)C[C@@H](O)[C@H]1O | inactive
35 | O=S(=O)(O)c1ccc(N=Nc2c(O)ccc3ccccc23)cc1 | inactive
36 | NS(=O)(=O)c1cc(-c2nn[nH]n2)c(NCc2cccs2)cc1Cl | inactive
37 | O=C(O)c1ccc2cc(O)ccc2c1 | inactive
38 | COc1ccccc1OC(=O)Oc1ccccc1OC | inactive
39 | Nc1ccc(Oc2cccc(Oc3ccc(N)cc3)c2)cc1 | 840 nM (active)
40 | Cc1ccc(N(CCO)CCO)cc1 | inactive
